Laboratory results published in PubChem BioAssay.
The source made the active and inactive calls.

Key:
[1] = test system: PRMT1 (protein arginine N-methyltransferase 1); experiment: PRMT1 binders on small-molecule microarrays, primary screen, biochemical, small-molecule microarray, 635 nm fluorescence (AID 1088); conditions: small-molecule microarray binding, higher = more signal;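 further: binding of Prmt1 protein to compounds spotted on small-molecule microarray slides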
[2] = yeast growth modulation, basal conditions, primary screen, YJM789 clinical isolate, OD600, 24 h (AID 1089);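 further: growth of clinical yeast isolate S. cerevisiae YJM 789 seeded 1000 cells per well; test concentration not given here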; conditions: S. cerevisiae YJM789 growth, higher = more signal, called active from +8 up or from −8 down
[3] = fission yeast growth modulation, primary screen, strain 972, OD600, 24 h, no modulator (AID 1090);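 further: basal condition with compound alone and no growth modifier present; test concentration not given here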; conditions: S. pombe 972 growth, higher = more signal, called active from +8 up or from −8 down
[4] = S. cerevisiae growth modulation with rapamycin, primary screen, strain BY4716, OD600, 96 h (AID 1091); conditions: higher = more signal, called active from +8 up or from −8 down; further: test concentration not given here
[5] = molecular target: Torsin-1A-interacting protein 2 (Homo sapiens) (UniProt Q8NFQ8); experiment: LULL1 binders on small-molecule microarray, primary screen, cell lysate, human LULL1 lysate, 635/667 nm fluorescence (AID 1092); conditions: hLULL1 lysate binding, 635 nm fluorescence, higher = more signal;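 further: probe is lysate of COS7 cells overexpressing human LULL1; score merges per-feature 667 nm fluorescence with signal-to-noise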
Chain of Torsin-1A-interacting protein 2 (Homo sapiens) (Q8NFQ8 whole entry, looked up): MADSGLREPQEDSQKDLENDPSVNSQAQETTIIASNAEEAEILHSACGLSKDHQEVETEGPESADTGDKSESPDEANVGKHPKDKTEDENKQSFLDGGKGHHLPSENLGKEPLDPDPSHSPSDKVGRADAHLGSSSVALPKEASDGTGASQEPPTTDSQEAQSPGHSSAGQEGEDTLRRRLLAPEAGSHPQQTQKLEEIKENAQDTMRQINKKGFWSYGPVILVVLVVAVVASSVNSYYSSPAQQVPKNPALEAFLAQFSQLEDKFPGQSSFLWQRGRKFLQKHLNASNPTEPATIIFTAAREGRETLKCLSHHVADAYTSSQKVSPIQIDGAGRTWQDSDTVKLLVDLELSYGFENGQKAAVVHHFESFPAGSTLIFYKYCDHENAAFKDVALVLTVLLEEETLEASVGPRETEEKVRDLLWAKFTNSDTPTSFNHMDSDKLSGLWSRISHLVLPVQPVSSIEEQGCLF

[6] = E. coli growth modulation, two-sided OD650, primary screen, E. coli filamentation project, strain DRC41, 24 h (AID 1093); conditions: OD650, 24 h, higher = more signal, called active from +8 up or from −8 down;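 further: MC1000 strain lacking acrAB efflux and sulA so SOS filamentation is blocked; test concentration not given here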
[7] = small-molecule microarray binders of probe aLefty2, primary screen, biochemical, biotinylated probe, 635/667 nm fluorescence (AID 1094); conditions: higher = more signal;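 further: score merges spot fluorescence near 667 nm with spot signal-to-noise ratio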
[8] = test system: Noggin (protein binding on small-molecule microarray); experiment: Noggin binders on small-molecule microarray, primary screen, biochemical, 635/667 nm fluorescence (AID 1095); conditions: 635 nm fluorescence, higher = more signal;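 further: score merges 667 nm feature fluorescence with signal to noise over triplicate slides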
[9] = molecular target: Neurogenic locus notch homolog protein 3 (Homo sapiens) (UniProt Q9UM47); experiment: NOTCH3 binders on small-molecule microarray, primary screen, biochemical, 635/667 nm fluorescence (AID 1096); conditions: NOTCH3 binding, 635 nm fluorescence, higher = more signal
Chain of Neurogenic locus notch homolog protein 3 (Homo sapiens) (Q9UM47 whole entry, looked up): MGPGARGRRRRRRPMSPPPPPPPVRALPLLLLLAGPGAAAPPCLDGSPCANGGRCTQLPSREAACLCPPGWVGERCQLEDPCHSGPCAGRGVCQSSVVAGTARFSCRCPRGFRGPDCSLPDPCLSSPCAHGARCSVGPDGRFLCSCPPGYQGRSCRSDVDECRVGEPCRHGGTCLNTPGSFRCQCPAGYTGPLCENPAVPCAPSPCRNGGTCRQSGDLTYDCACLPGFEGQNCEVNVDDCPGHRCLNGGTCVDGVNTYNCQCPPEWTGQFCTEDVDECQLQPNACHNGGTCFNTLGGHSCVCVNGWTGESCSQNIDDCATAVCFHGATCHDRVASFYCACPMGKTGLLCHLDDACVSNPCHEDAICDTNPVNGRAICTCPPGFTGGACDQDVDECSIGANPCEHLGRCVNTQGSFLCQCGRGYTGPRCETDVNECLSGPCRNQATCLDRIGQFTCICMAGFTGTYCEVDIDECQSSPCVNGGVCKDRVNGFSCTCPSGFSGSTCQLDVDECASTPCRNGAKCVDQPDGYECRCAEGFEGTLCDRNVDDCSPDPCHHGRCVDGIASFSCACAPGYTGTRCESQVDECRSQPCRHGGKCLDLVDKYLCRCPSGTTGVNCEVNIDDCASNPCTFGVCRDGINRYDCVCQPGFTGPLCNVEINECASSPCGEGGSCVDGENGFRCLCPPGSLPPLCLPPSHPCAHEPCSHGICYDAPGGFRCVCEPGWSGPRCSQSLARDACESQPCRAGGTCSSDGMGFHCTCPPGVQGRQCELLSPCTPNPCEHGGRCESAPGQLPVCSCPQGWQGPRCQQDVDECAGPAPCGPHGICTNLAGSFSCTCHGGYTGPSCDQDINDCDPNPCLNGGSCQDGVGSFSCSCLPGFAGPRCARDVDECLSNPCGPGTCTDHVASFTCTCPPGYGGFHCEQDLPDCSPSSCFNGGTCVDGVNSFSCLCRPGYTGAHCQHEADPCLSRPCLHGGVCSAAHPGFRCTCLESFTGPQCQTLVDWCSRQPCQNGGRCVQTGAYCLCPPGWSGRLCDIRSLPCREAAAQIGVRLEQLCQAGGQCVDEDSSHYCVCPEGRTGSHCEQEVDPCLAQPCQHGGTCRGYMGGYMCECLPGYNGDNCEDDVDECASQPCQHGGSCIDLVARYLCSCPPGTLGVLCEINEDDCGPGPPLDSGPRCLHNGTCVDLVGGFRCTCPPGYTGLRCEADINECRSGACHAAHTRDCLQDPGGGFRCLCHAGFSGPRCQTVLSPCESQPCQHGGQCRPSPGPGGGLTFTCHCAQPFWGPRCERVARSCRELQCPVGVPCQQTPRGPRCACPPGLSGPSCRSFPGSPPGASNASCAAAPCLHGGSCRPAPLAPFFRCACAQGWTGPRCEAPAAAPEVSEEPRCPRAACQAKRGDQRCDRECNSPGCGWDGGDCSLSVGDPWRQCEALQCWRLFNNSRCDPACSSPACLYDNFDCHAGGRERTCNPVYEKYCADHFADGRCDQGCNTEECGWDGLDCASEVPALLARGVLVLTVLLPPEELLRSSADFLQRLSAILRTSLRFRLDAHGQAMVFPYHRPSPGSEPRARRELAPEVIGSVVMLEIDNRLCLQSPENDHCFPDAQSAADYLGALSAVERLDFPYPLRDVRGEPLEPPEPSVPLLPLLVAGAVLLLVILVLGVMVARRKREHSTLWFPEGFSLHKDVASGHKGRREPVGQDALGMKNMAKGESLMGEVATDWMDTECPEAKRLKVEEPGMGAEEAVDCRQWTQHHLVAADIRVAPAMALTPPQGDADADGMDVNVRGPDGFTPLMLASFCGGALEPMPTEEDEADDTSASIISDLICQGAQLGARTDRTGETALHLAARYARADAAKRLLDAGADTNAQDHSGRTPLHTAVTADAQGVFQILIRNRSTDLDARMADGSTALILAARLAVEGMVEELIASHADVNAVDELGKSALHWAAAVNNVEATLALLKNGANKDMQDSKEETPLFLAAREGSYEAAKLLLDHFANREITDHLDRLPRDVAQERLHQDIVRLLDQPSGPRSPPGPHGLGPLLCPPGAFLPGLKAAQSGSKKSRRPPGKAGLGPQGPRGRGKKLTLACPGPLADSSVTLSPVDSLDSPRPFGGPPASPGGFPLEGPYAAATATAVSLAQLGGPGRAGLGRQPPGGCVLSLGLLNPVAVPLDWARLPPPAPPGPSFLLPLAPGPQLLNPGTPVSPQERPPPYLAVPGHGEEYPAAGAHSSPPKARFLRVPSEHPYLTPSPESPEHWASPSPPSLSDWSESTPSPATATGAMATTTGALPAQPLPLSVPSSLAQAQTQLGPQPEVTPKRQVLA

[10] = small-molecule microarray binders of probe aEGFR, primary screen, biochemical, biotinylated probe, 635/667 nm fluorescence (AID 1097); conditions: higher = more signal;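 further: probe is a biotinylated anti-EGFR antibody binding compounds printed on slides; score combines fluorescence near 667 nm and signal to noise of each spot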
[11] = test system: Plasmodium falciparum Sir2 (PF13_0152, Sir2A); experiment: pfSir2 binders on small-molecule microarrays, primary screen, biochemical, small-molecule microarray, 635 nm fluorescence (AID 1098); conditions: small-molecule microarray binding, fluorescence 635 nm; higher = more signal;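 further: score merges spot fluorescence intensity with its signal-to-noise ratio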
[12] = small-molecule microarray binders of probe aDKK1, primary screen, biochemical, biotinylated probe, 635/667 nm fluorescence (AID 1099); conditions: higher = more signal;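 further: score merges 667nm spot fluorescence with signal to noise across triplicate slides; reference of the scale not given here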
[13] = small-molecule microarray binders of probe aCHRDL2, primary screen, biochemical, biotinylated probe, 635/667 nm fluorescence (AID 1100); conditions: higher = more signal
[14] = splicing luciferase reporter signal modulators, primary screen, spliceosome inhibition project, cell-based, HEK293, splice +/- reporter (AID 1101); conditions: luminescence, 24 h, higher = more signal, called active from +8 up or from −8 down;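 further: HEK293 cells carrying a splicing-competent luciferase reporter gene; test concentration not given here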
[15] = molecular target: Fibroblast growth factor 10 (Homo sapiens) (UniProt O15520); experiment: FGF10 binders on small-molecule microarrays, primary screen, biochemical, small-molecule microarray, 635 nm fluorescence (AID 1102); conditions: FGF10 binding, fluorescence 635 nm, higher = more signal
Chain of Fibroblast growth factor 10 (Homo sapiens) (O15520 whole entry, looked up): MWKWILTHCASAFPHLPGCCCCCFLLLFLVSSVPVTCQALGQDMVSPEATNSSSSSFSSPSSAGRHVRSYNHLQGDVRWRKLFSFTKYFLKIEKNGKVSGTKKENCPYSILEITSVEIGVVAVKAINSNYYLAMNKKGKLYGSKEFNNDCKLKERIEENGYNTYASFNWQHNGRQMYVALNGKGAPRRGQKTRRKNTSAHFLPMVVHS

[16] = test system: glycogen synthase kinase-3 (GSK3A per assay name; protocol says GSK3B); experiment: GSK3 binders on small-molecule microarrays, primary screen, biochemical, small-molecule microarray, 635 nm fluorescence, GSK3A (AID 1103); conditions: small-molecule microarray binding, fluorescence 635 nm; higher = more signal; further: the record names both GSK3A and GSK3B
[17] = molecular target: Epidermal growth factor receptor (Homo sapiens) (UniProt P00533); experiment: EGFR binders on small-molecule microarrays, primary screen, biochemical, small-molecule microarray, 635 nm fluorescence (AID 1104); conditions: EGFR binding, higher = more signal;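 further: score merges 667 nm emission intensity with spot signal to noise over triplicate slides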
Chain of Epidermal growth factor receptor (Homo sapiens) (P00533 whole entry, looked up): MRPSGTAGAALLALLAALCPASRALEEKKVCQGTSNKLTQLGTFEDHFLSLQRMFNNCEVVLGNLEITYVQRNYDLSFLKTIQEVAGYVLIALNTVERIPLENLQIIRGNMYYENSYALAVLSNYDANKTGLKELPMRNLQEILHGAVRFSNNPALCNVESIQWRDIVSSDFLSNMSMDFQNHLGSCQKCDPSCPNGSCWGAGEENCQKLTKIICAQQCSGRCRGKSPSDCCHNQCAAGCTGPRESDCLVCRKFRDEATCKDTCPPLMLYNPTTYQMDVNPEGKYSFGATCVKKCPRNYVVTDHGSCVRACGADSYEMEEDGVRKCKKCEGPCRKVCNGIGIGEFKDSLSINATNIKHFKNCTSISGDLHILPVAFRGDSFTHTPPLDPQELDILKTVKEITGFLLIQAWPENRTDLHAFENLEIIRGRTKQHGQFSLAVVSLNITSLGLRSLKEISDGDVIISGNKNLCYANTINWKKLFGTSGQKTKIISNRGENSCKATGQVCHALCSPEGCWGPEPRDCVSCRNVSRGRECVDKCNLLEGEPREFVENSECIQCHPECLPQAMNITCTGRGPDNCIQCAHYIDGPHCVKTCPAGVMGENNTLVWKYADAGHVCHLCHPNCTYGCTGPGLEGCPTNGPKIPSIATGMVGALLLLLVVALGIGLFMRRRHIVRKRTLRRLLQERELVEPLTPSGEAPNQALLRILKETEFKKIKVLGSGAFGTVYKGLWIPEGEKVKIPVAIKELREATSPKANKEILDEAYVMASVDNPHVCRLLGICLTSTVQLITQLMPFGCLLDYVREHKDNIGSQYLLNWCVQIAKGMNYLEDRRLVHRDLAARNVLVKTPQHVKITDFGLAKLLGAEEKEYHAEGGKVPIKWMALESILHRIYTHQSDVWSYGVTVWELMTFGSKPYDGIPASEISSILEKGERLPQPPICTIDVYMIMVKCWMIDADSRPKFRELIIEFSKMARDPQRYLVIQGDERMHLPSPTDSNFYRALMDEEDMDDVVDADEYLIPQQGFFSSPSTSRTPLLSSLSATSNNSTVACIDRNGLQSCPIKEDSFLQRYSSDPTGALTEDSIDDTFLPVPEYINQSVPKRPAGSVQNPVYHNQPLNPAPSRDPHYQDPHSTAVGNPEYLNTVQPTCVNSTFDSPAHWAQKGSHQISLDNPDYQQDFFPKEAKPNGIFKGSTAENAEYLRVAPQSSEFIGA

[18] = molecular target: Follistatin-related protein 3 (Homo sapiens) (UniProt O95633); experiment: FSTL3 binders on small-molecule microarrays, primary screen, biochemical, small-molecule microarray, 635 nm fluorescence (AID 1105); conditions: FSTL3 binding, higher = more signal;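 further: score merges emission near 667 nm and signal to noise per printed spot across three slides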
Chain of Follistatin-related protein 3 (Homo sapiens) (O95633 whole entry, looked up): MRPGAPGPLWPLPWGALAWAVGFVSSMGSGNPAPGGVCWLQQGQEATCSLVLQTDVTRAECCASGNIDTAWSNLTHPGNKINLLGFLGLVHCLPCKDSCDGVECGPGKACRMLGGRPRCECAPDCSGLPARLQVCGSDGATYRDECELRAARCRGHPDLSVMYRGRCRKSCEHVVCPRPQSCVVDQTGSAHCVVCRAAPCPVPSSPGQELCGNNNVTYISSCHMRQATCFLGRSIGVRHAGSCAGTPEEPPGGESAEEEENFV

[19] = molecular target: Dickkopf-related protein 1 (Homo sapiens) (UniProt O94907); experiment: DKK1 binders on small-molecule microarrays, primary screen, biochemical, small-molecule microarray, 635 nm fluorescence scan (AID 1106); conditions: DKK1 binding, higher = more signal;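 further: score merges emission near 667 nm with signal to noise over three replicate slides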
Chain of Dickkopf-related protein 1 (Homo sapiens) (O94907 whole entry, looked up): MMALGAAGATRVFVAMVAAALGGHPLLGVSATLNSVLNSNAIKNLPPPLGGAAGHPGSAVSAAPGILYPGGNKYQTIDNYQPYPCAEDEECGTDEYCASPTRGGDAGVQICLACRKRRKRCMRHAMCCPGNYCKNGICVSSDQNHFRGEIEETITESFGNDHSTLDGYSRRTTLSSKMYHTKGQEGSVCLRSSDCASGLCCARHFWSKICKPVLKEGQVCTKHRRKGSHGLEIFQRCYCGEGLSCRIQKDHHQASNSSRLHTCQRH

[20] = test system: Inhibin beta A chain (activin A); experiment: INHBA (activin A) binders on microarrays, primary screen, biochemical, small-molecule microarray, 635 nm fluorescence scan (AID 1107); conditions: small-molecule microarray binding, higher = more signal;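 further: mouse activin A protein probed at 4.33 µg/mL on printed slides; score merges bound-protein fluorescence near 667 nm with spot signal-to-noise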

| Compound | composite z-score [1] | z-score [2] | z-score [3] | z-score [4] | composite z-score [5] | z-score [6] | composite z-score [7] | composite z-score [8] | composite z-score [9] | composite z-score [10] | composite z-score [11] | composite z-score [12] | composite z-score [13] | z-score [14] | composite z-score [15] | composite z-score [16] | composite z-score [17] | composite z-score [18] | composite z-score [19] | composite z-score [20] |
| --- | --- | --- | --- | --- | --- | --- | --- | --- | --- | --- | --- | --- | --- | --- | --- | --- | --- | --- | --- | --- |
| O=C(c1ccccc1)N1C(=O)[C@]2(Cc3ccccc31)N=C(c1ccc(OCCCO)cc1)O[C@@H]2c1ccccc1 | 1.54 | 0.525 (inactive) | 0.171 (inactive) | 3.7 (inactive) | 3.25 | 0.0249 (inactive) | -0.0059 | 1.12 | 1.07 | -0.157 | 1.2 | -0.0088 | 0.339 | -0.936 (inactive) | 1.42 | 1.31 | 0.0998 | 0.554 | 0.405 | 0.0538 |
| COCCOC(=O)N1C(=O)[C@@]2(c3cc(C#CCC(C(=O)OC)C(=O)OC)ccc31)[C@H](c1ccc(OCCO)cc1)N1[C@H](c3ccccc3)[C@H](c3ccccc3)OC(=O)[C@H]1[C@@H]2C(=O)N1CCc2cc(OC)c(OC)cc2C1 | 1.55 | 2.13 (inactive) | 2 (inactive) | 5.2 (inactive) | 2.81 | 0.713 (inactive) | 0.0146 | 1.72 | 1.06 | 0.091 | 0.752 | 0.258 | 0.0031 | 0.414 (inactive) | 1.4 | 1.31 | 0.76 | 1.28 | 0.411 | 0.622 |
| CC(C)c1ccc(NN2C(C(O)c3ccc(C#N)cc3)C=CC3C(=O)N(c4ccccc4)C(=O)C32)cc1 (stereo not given) | 1.54 | 0.902 (inactive) | 0.608 (inactive) | 0.44 (inactive) | 3.36 | -1.27 (inactive) | 0.286 | -0.144 | 1.07 | 0.16 | 1.28 | 0.935 | 0.836 | 0.44 (inactive) | 0.98 | 0.888 | 0.397 | 1.24 | -0.103 | 1 |
| CCCC=C(CCC)[C@@H](NS(=O)(=O)CC12CCC(CC1=O)C2(C)C)c1ccc(C(=O)OC)cc1 (stereo not given in full) | 0.788 | -0.723 (inactive) | -0.005 (inactive) | -0.909 (inactive) | 3.78 | 0.0623 (inactive) | 0.0672 | -0.132 | 0.408 | 0.471 | 0.765 | 0.615 | 0.143 | -0.422 (inactive) | 0.5 | 0.233 | 0.273 | 0.337 | 0.336 | -0.0344 |
| NCCCCCNC(=O)[C@H]1C[C@H]2C(=O)N3CCC[C@H]3C(=O)N2[C@H]1c1cccc(OCCO)c1 | 1.56 | 0.372 (inactive) | -1.53 (inactive) | 0.674 (inactive) | 3.15 | 0.0425 (inactive) | 0.767 | -0.321 | 0.0389 | 0.102 | 0.685 | 0.583 | 1.1 | 0.125 (inactive) | 0.68 | 0.703 | -0.525 | -0.515 | -0.331 | 0.896 |
| CCCCC(=C=CC[C@H](O)c1ccc(OCCO)cc1)CCO | -0.0461 | -0.879 (inactive) | -0.982 (inactive) | -1.02 (inactive) | 2.24 | -0.0915 (inactive) | -0.179 | -0.124 | -0.65 | -0.232 | 0.69 | -0.194 | 0.208 | -0.0149 (inactive) | 0.0655 | -0.686 | -0.709 | -0.24 | -0.704 | 0.817 |
| COCC(=C=CC[C@H](O)c1ccc(OCCO)cc1)CCO | 1.18 | 0.028 (inactive) | -0.406 (inactive) | -0.274 (inactive) | 2.42 | 0.399 (inactive) | 0.106 | 1.21 | 0.227 | 0.0882 | 1.09 | 0.0019 | 0.273 | -0.51 (inactive) | 0.4 | 0.42 | -0.211 | 0.593 | 0.0604 | 1.43 |
| Cc1ccc(S[C@]2(C(=O)NC(C)C)CC(=O)N(Cc3cc(C(F)(F)F)cc(C(F)(F)F)c3)[C@@H]2c2ccc(CO)cc2)cc1 | -0.44 | -0.637 (inactive) | -1.03 (inactive) | -0.864 (inactive) | 0.47 | -0.0937 (inactive) | -0.117 | -1.27 | -1.27 | -0.302 | 1.45 | -0.227 | 0.675 | 0.681 (inactive) | -0.671 | -1.27 | -1.48 | -1.57 | -1.5 | -0.403 |
